Results taken from PubChem BioAssay (EPA / NIEHS).
Inconclusive results are not listed. The source made the active and inactive calls. The calls were made as follows, unless noted: active = hit-call score of the fitted dose curve at least 0.9, where 1 is the maximum; inactive = score below 0.9.

Columns and labels:
[1] = ATG_DR4_LXR_CIS: Attagene CIS-FACTORIAL HepG2 Assay for human Liver X Receptor (LXR), DR4 submotif (AID 2282929); conditions: HepG2 Attagene DR4 cis-reporter, mRNA transcription; actives raise or lower the signal
In short: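 DR4 cis-reporter in HepG2, 24 h exposure. Detection: RT-PCR, 6-FAM labelling, CE fragment analysis. Endpoint fitted bidirectionally, DMSO = baseline.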

[2] = target: Aryl hydrocarbon receptor (Homo sapiens) (UniProt P35869); assay: ATG_Ahr_CIS: Attagene CIS-FACTORIAL HepG2 Assay for human Aryl Hydrocarbon Receptor (Ahr) (AID 2282930); conditions: HepG2 AhR cis-factorial reporter transcription; actives raise or lower the signal
In short: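 Transient MRTU transfection of HepG2 → 24 h compound exposure → total RNA, oligo(dT) RT → PCR, 6-FAM extension, HpaI cut → CE fluorescence. DMSO = baseline; bidirectional curve fit.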

[3] = ATG_GRE_CIS: Attagene CIS-FACTORIAL HepG2 Assay for human Glucocorticoid Response Elements (GRE) (AID 2282947); conditions: HepG2 GRE cis-reporter, Attagene multiplex mRNA; actives raise or lower the signal
In short: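 Multiplexed cis-reporter mRNA induction, HepG2, 24 h post-dose. RT-PCR, FAM-labelled, HpaI-digested amplicons by CE. Bidirectional fit vs DMSO.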

[4] = ATG_PBREM_CIS: Attagene CIS-FACTORIAL HepG2 Assay for human Phenobarbital-responsive Enhancer Module (PBREM) (AID 2282955); conditions: HepG2 PBREM cis-reporter, Attagene multiplexed transcription; actives raise or lower the signal
In short: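 Transfected liver-derived HepG2 cells exposed 24 h; PBREM reporter transcript quantified via RT-PCR and capillary electrophoresis, with activity in either direction referenced to DMSO.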

[5] = ATG_PXRE_CIS: Attagene CIS-FACTORIAL HepG2 Assay for human Pregnane X Receptor Element (PXRE) (AID 2282957); conditions: HepG2 Attagene CIS-FACTORIAL PXRE reporter, mRNA; actives raise or lower the signal
In short: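 Using HepG2 transfected with multiple reporter transcription units, endogenous factor-driven transcription was scored as reporter mRNA after 24 h exposure.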

[6] = ATG_PPRE_CIS: Attagene CIS-FACTORIAL HepG2 Assay for human Peroxisome Proliferator-activated Response Element (PPRE) (AID 2282958); conditions: HepG2 PPRE cis-element reporter, Attagene transcription factor profiling; actives raise or lower the signal
In short: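 Measured endpoint: PPRE-controlled reporter mRNA, detected by RT-PCR and capillary electrophoresis fluorescence, from transiently transfected HepG2 cells 24 h after dosing. Curves fitted in both directions using DMSO baseline.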

[7] = ATG_SREBP_CIS: Attagene CIS-FACTORIAL HepG2 Assay for human Sterol Regulatory Element Binding (SREBP) (AID 2282962); conditions: HepG2 Attagene cis-factorial SREBP reporter, mRNA; actives raise or lower the signal
In short: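 In this cis-format assay, HepG2 liver cells express reporters controlled by promoter elements responsive to native transcription factors. Exposure lasts 24 h; reporter mRNA fluorescence from capillary electrophoresis gives the signal, fitted bidirectionally against DMSO.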

[8] = ATG_TCF_b_cat_CIS: Attagene CIS-FACTORIAL HepG2 Assay for human T-Cell-Factor with beta-catenin (TCF/b-cat) (AID 2282965); conditions: HepG2 TCF/beta-catenin cis-reporter transcription, actives raise or lower the signal
In short: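 Endogenous transcription factor activity is captured through cis-promoter reporter constructs transiently introduced into human HepG2 liver cells. Induced reporter mRNA is measured after 24 h and fitted bidirectionally relative to DMSO.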

[9] = ATG_M_06_TRANS: Attagene TRANS-FACTORIAL HepG2 Assay for M06 Transcription Factor (Internal Marker) (AID 2282983; active = hit-call score of the fitted dose curve at least 0.9, where 1 is the maximum;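 also: reporter transcript level by RT-PCR then capillary electrophoresis fluorescence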); conditions: HepG2 Attagene TRANS M06 internal marker reporter
In short: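 Background control endpoint: reporter mRNA from transiently transfected HepG2 after 24 h dosing, detected by RT-PCR with capillary electrophoresis fluorescence. Analysed for gain versus DMSO.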

[10] = target: Nuclear receptor subfamily 4 group A member 2 (Homo sapiens) (UniProt P43354); assay: ATG_NURR1_TRANS: Attagene TRANS-FACTORIAL HepG2 Assay for human Nuclear Receptor Related Protein 1 (NURR1) (AID 2282985; active = hit-call score of the fitted dose curve at least 0.9, where 1 is the maximum); conditions: HepG2 Attagene TRANS reporter, mRNA readout
In short: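 Measures transcriptional activation by an exogenous NR-Gal4 chimera in transfected HepG2 liver cells. After 24 h, reporter RNA is reverse-transcribed, amplified and resolved by capillary electrophoresis; DMSO defines baseline.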

[11] = target: Myc proto-oncogene protein (Homo sapiens) (UniProt P01106); assay: ATG_Myc_CIS: Attagene CIS-FACTORIAL HepG2 Assay for human Myelocytomatosis (Myc) Proto-Oncogene Transcription Factor (AID 2282990); conditions: HepG2, Attagene cis-reporter transcription factor activity; actives raise or lower the signal
In short: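 HepG2, transient MRTU transfection (cis promoters, endogenous TFs); 24 h dosing; TriZol RNA → oligo(dT) RT → PCR → 6-FAM primer extension → HpaI cut → CE. Bidirectional fit vs DMSO.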

[12] = target: human Peroxisome Proliferator-activated Receptor alpha (PPARa), PPARA (gene 5465) (UniProt Q07869); assay: ATG_PPARa_TRANS: Attagene TRANS-FACTORIAL HepG2 Assay for human Peroxisome Proliferator-activated Receptor alpha (PPARa) (AID 2283001; active = hit-call score of the fitted dose curve at least 0.9, where 1 is the maximum)
In short: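 Transfected HepG2 cells treated with test chemical for 24 h. RNA isolated, reverse-transcribed with oligo(dT), PCR-amplified, FAM-labelled and HpaI-digested. Fragments sized by capillary electrophoresis; gain-of-signal fit relative to DMSO.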

[13] = target: Nuclear receptor subfamily 1 group I member 2 (Homo sapiens) (UniProt O75469); assay: ATG_PXR_TRANS: Attagene TRANS-FACTORIAL HepG2 Assay for human Pregnane X Receptor (PXR) (AID 2283008; active = hit-call score of the fitted dose curve at least 0.9, where 1 is the maximum)
In short: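 Multiplexed TRANS reporter panel in HepG2; this component tracks PXR-Gal4-driven reporter mRNA after 24 h dosing, measured by RT-PCR with capillary electrophoresis fluorescence, fitted against DMSO.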

[14] = target: Retinoic acid receptor RXR-alpha (Homo sapiens) (UniProt P19793); assay: ATG_RXRa_TRANS: Attagene TRANS-FACTORIAL HepG2 Assay for human Retinoid X Receptor alpha (RXRa) (AID 2283012; active = hit-call score of the fitted dose curve at least 0.9, where 1 is the maximum)
In short: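 Read-out: fluorescent reporter-transcript fragments quantified by capillary electrophoresis after RT-PCR. Transiently transfected HepG2 cells carrying GAL4-UAS reporters and NR-GAL4 chimeras were exposed to chemical for 24 h; activity scored as increase over DMSO.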

[15] = target: human Retinoid X Receptor beta (RXRb), RXRB (gene 6257) (UniProt P28702); assay: ATG_RXRb_TRANS: Attagene TRANS-FACTORIAL HepG2 Assay for human Retinoid X Receptor beta (RXRb) (AID 2283013; active = hit-call score of the fitted dose curve at least 0.9, where 1 is the maximum)
In short: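 Read-out: reporter mRNA induction via RT-PCR plus capillary electrophoresis fluorescence, analysed as signal increase relative to DMSO. Cells were human HepG2, transiently transfected with GAL4-UAS reporter constructs and chimeric receptor-Gal4 fusions, dosed for 24 h.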

[16] = TOX21_p53_BLA_p5_viability: Viability Assessment in the Tox21 HCT-116 p53 Agonism Beta-lactamase Assay, Phase 5 (AID 2283600; active = hit-call score of the fitted dose curve at least 0.9, where 1 is the maximum)
In short: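 Workflow: seed 4000 cells per well, wait 5 h, add compounds (DMSO, 217-fold dilution), incubate 16 h, load CCF4-AM 2 h, add CellTiter-Glo, read luminescence after 30 min.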

[17] = target: X-box-binding protein 1 (Homo sapiens) (UniProt P17861); assay: ATG_Xbp1_CIS: Attagene CIS-FACTORIAL HepG2 Assay for human X-box Binding Protein 1 (XBP1) (AID 2282972); conditions: HepG2 XBP1 cis-element reporter, Attagene multiplex; actives raise or lower the signal
In short: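 Changes in reporter transcript abundance, read by RT-PCR and capillary electrophoresis, reflect endogenous transcription factor activity. Transfected HepG2 cells received compound for 24 hours; DMSO defined baseline for bidirectional analysis.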

[18] = ATG_GAL4_TRANS: Attagene TRANS-FACTORIAL HepG2 Assay for GAL4 (Internal Marker) (AID 2282976; active = hit-call score of the fitted dose curve at least 0.9, where 1 is the maximum); conditions: HepG2 Attagene TRANS GAL4 internal marker reporter
In short: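 First, HepG2 cells were transfected with reporter units under GAL4-UAS control. Next, they were treated with chemical for 24 h. Finally, RNA was reverse-transcribed, PCR-amplified, FAM-labelled and resolved by capillary electrophoresis, with induction scored against DMSO.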

[19] = ATG_M_19_TRANS: Attagene TRANS-FACTORIAL HepG2 Assay for M19 Transcription Factor (Internal Marker) (AID 2282974; active = hit-call score of the fitted dose curve at least 0.9, where 1 is the maximum); conditions: HepG2 Attagene TRANS-FACTORIAL M19 internal marker reporter
In short: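 Using RT-PCR and capillary electrophoresis, reporter mRNA from transiently transfected human HepG2 cells was quantified following 24 h exposure; activity was fitted in the positive direction against DMSO.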

[20] = ATG_GLI_CIS: Attagene CIS-FACTORIAL HepG2 Assay for human Zinc Finger Protein GLI1 (AID 2282945); conditions: HepG2, Attagene cis-factorial reporter mRNA, GLI element; actives raise or lower the signal
In short: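 Bidirectional curve fits relative to DMSO, using reporter mRNA levels from RT-PCR plus capillary electrophoresis. Cells were HepG2 transiently carrying cis-regulated reporter constructs, harvested 24 h after dosing.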

human Peroxisome Proliferator-activated Receptor alpha (PPARa), PPARA (gene 5465), sequence (Q07869 whole entry, looked up, the tested form may be a part): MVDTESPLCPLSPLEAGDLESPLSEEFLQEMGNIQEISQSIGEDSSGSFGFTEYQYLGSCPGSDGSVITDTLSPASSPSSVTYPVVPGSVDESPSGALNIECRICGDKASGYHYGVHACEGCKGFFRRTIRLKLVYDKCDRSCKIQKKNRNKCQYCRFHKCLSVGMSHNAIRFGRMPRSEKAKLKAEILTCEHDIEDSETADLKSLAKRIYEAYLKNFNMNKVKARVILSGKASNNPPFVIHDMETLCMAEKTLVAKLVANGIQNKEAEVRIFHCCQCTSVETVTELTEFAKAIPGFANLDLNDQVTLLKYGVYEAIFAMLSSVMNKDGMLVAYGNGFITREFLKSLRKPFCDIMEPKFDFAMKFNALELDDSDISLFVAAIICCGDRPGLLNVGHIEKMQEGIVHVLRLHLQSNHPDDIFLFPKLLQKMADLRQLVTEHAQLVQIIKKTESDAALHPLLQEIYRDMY
X-box-binding protein 1 (Homo sapiens), sequence (P17861 whole entry, looked up): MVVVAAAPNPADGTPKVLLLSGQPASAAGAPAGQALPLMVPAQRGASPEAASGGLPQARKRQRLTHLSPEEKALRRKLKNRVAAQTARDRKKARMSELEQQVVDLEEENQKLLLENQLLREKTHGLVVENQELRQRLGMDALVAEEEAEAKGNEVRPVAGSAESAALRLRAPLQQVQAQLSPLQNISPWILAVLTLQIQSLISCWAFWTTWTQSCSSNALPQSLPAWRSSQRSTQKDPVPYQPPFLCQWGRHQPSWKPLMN
Aryl hydrocarbon receptor (Homo sapiens), sequence (P35869 whole entry, looked up): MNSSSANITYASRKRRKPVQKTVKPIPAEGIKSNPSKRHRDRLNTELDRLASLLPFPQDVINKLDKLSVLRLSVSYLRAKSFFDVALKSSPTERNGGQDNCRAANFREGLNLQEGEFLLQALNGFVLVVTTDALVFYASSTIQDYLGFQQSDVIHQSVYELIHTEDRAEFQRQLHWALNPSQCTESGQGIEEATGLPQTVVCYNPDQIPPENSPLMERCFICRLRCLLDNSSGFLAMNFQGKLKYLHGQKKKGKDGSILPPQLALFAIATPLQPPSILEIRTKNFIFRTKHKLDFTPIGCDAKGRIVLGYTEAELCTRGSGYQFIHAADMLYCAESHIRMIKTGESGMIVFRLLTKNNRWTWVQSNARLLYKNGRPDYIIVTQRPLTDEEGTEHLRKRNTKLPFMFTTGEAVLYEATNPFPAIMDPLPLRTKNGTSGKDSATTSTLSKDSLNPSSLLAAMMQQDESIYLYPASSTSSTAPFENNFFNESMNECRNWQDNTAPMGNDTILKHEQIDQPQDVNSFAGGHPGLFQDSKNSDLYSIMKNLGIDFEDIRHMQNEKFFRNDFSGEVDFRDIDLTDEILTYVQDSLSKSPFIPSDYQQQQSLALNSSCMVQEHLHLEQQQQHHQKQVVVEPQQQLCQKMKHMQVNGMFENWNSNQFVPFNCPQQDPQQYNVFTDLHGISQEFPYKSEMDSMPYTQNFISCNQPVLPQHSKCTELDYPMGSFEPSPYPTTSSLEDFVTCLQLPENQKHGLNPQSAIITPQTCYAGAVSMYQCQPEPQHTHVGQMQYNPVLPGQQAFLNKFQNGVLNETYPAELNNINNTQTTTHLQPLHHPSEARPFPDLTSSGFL
Nuclear receptor subfamily 4 group A member 2 (Homo sapiens), sequence (P43354 whole entry, looked up, the tested form may be a part): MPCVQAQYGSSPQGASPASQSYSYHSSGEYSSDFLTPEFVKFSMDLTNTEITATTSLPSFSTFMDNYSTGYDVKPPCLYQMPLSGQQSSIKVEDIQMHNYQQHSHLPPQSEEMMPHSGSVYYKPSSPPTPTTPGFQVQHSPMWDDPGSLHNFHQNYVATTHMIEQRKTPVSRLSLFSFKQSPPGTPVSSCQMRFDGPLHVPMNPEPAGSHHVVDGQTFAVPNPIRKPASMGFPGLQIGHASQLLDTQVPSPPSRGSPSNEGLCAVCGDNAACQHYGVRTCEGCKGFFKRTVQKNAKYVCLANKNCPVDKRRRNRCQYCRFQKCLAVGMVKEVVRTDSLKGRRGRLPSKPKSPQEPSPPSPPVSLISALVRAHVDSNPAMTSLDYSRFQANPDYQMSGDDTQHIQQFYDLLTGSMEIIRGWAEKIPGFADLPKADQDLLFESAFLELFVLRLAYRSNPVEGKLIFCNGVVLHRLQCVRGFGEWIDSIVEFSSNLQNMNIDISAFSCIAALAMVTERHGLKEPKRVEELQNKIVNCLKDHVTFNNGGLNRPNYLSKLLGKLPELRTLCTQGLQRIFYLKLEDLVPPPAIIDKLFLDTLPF
Retinoic acid receptor RXR-alpha (Homo sapiens), sequence (P19793 whole entry, looked up, the tested form may be a part): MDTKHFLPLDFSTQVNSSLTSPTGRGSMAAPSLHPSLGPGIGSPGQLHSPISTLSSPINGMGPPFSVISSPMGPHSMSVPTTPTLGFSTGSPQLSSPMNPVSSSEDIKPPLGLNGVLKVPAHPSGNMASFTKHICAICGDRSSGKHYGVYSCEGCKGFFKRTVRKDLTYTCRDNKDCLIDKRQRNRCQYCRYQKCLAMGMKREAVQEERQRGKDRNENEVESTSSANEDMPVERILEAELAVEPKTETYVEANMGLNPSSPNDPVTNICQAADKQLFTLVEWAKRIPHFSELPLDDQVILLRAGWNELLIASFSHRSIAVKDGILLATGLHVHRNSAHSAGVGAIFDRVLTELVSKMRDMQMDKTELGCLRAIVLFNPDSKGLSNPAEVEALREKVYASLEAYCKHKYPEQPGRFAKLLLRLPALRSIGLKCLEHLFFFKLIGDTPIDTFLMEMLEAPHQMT
Nuclear receptor subfamily 1 group I member 2 (Homo sapiens), sequence (O75469 whole entry, looked up, the tested form may be a part): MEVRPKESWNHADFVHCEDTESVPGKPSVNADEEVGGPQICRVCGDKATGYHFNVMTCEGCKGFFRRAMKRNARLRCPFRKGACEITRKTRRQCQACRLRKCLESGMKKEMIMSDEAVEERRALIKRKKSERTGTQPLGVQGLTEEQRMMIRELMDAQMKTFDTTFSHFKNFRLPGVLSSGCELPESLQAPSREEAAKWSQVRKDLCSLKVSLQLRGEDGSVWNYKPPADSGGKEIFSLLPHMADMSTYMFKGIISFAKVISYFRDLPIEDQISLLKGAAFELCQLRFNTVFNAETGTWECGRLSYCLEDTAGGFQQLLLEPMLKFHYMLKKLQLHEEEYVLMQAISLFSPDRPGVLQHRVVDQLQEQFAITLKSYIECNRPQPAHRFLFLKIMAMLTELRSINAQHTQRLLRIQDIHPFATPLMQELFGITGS
Myc proto-oncogene protein (Homo sapiens), sequence (P01106 whole entry, looked up): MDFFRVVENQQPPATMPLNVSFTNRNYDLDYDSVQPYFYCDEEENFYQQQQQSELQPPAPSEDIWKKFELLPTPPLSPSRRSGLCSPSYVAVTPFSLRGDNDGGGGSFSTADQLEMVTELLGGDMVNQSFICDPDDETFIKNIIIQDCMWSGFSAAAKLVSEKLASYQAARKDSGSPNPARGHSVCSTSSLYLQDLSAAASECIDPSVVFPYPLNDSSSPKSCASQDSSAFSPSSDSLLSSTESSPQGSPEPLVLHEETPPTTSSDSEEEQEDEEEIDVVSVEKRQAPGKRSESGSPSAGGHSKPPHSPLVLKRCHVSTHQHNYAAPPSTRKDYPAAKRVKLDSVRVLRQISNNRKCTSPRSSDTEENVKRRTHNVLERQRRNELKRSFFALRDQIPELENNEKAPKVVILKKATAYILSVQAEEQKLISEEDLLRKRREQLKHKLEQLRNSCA
human Retinoid X Receptor beta (RXRb), RXRB (gene 6257), sequence (P28702 whole entry, looked up, the tested form may be a part): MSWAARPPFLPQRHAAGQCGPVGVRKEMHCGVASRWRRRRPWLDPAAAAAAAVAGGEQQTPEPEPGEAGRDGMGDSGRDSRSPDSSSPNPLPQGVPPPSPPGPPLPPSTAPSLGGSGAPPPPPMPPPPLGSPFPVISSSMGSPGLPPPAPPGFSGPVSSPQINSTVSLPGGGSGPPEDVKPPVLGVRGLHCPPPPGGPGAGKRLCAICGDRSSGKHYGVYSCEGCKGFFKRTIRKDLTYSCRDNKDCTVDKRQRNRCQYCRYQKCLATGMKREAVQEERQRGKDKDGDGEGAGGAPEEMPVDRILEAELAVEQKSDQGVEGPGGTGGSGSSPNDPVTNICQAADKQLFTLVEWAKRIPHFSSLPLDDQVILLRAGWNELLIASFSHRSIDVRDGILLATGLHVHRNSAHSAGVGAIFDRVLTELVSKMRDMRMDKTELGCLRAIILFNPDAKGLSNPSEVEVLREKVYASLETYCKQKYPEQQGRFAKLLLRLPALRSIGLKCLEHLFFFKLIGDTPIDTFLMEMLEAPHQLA

Structure (SMILES): O=c1c2ccccc2c(=O)c2c1cc(Cl)c1[nH]c3c([nH]c12)c(Cl)cc1c(=O)c2ccccc2c(=O)c13
- outcome [1]: inactive
- AC50 [2]: 33.6 µM (active)
- outcome [3]: inactive
- outcome [4]: inactive
- AC50 [5]: 11.2 µM (active)
- outcome [6]: inactive
- outcome [7]: inactive
- outcome [8]: inactive
- outcome [9]: inactive
- outcome [10]: inactive
- outcome [11]: inactive
- outcome [12]: inactive
- AC50 [13]: 10.1 µM (active)
- outcome [14]: inactive
- AC50 [15]: 138 µM (active)
- outcome [16]: inactive

Structure (SMILES): Oc1ccc(C2(c3ccc(O)cc3)c3ccccc3-c3ccccc32)cc1
- AC50 [1]: 10.6 µM (active)
- outcome [2]: inactive
- outcome [3]: inactive
- AC50 [5]: 2.78 µM (active)
- outcome [6]: inactive
- AC50 [7]: 13.6 µM (active)
- outcome [8]: inactive
- AC50 [17]: 13.6 µM (active)
- outcome [18]: inactive
- outcome [9]: inactive
- outcome [10]: inactive
- outcome [11]: inactive
- outcome [12]: inactive
- AC50 [13]: 0.384 µM (active)
- outcome [14]: inactive
- AC50 [16]: 74 µM (active)

Structure (SMILES): C#CC1(O)CCCCC1
- outcome [1]: inactive
- outcome [2]: inactive
- outcome [8]: inactive
- outcome [17]: inactive
- outcome [18]: inactive
- outcome [9]: inactive
- outcome [10]: inactive
- outcome [15]: inactive

Structure (SMILES): O=[N+]([O-])O.O=[N+]([O-])O.[Cd]
- AC50 [1]: 0.666 µM (active)
- outcome [2]: inactive
- outcome [3]: inactive
- outcome [8]: inactive
- outcome [19]: inactive
- outcome [18]: inactive
- outcome [9]: inactive
- outcome [10]: inactive
- AC50 [11]: 0.962 µM (active)
- outcome [14]: inactive
- outcome [16]: inactive

Structure (SMILES): Oc1cc(Cl)ccc1Cl
- outcome [1]: inactive
- outcome [2]: inactive
- outcome [3]: inactive
- AC50 [5]: 27.6 µM (active)
- outcome [6]: inactive
- outcome [7]: inactive
- outcome [8]: inactive
- outcome [19]: inactive
- outcome [18]: inactive
- outcome [9]: inactive
- outcome [11]: inactive
- outcome [12]: inactive
- outcome [13]: inactive
- outcome [14]: inactive
- outcome [16]: inactive

Structure (SMILES): CCc1cc(C)cc(CC)c1-c1c(OC(=O)C(C)(C)C)n2n(c1=O)CCOCC2
- outcome [1]: inactive
- outcome [2]: inactive
- outcome [20]: inactive
- outcome [3]: inactive
- AC50 [5]: 9.48 µM (active)
- outcome [6]: inactive
- outcome [7]: inactive
- outcome [8]: inactive
- outcome [17]: inactive
- outcome [19]: inactive
- outcome [18]: inactive
- outcome [10]: inactive
- outcome [11]: inactive
- outcome [13]: inactive
- outcome [14]: inactive

Structure (SMILES): C=Cc1cccc(CCl)c1
- outcome [1]: inactive
- outcome [2]: inactive
- outcome [20]: inactive
- AC50 [3]: 100 µM (active)
- outcome [4]: inactive
- AC50 [5]: 46.2 µM (active)
- outcome [8]: inactive
- AC50 [17]: 38.5 µM (active)
- outcome [19]: inactive
- outcome [10]: inactive
- outcome [11]: inactive
- outcome [12]: inactive
- outcome [15]: inactive
- outcome [16]: inactive

Structure (SMILES): CN1C(=O)CCS(=O)(=O)C1c1ccc(Cl)cc1 (centres undefined)
- outcome [1]: inactive
- outcome [2]: inactive
- outcome [20]: inactive
- outcome [3]: inactive
- outcome [5]: inactive
- outcome [8]: inactive
- outcome [17]: inactive
- outcome [18]: inactive
- outcome [9]: inactive
- outcome [11]: inactive
- outcome [12]: inactive
- outcome [13]: inactive

Structure (SMILES): O=C(CCN1CC1)OCC(CO)(COC(=O)CCN1CC1)COC(=O)CCN1CC1
- outcome [1]: inactive
- outcome [2]: inactive
- outcome [20]: inactive
- outcome [3]: inactive
- outcome [4]: inactive
- outcome [5]: inactive
- outcome [17]: inactive
- outcome [18]: inactive
- outcome [9]: inactive
- outcome [11]: inactive
- outcome [14]: inactive
- outcome [15]: inactive
- outcome [16]: inactive

Structure (SMILES): Cc1ccccc1CCl
- outcome [1]: inactive
- outcome [2]: inactive
- outcome [20]: inactive
- outcome [3]: inactive
- outcome [4]: inactive
- outcome [6]: inactive
- outcome [7]: inactive
- outcome [18]: inactive
- outcome [9]: inactive
- outcome [12]: inactive
- outcome [13]: inactive
- outcome [14]: inactive
- outcome [15]: inactive
- outcome [16]: inactive
